Compound activity deposited in PubChem by several laboratories.
Hits are enriched below; roughly 2.9% of the tested compounds scored in any of these assays.
ERa coact pot: ER-alpha (human) coactivator binding potentiation | AID 639 | actives 1.3% (n = 86,000) | P03372 | TR-FRET ERalpha-LBD/SRC-Cy5 coactivator binding, 2 h; 100 = basal binding, no effect | coactivator binding (% of control), % at 25.6 µM; in the data active = activity above about 200%;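 also: binding measured in presence of low estradiol as agonist stimulus; 0% = peptide alone without receptor and 100% = receptor with peptide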
ERa coact inh: blocks coactivator binding to human estrogen receptor alpha; AID 629; inhibition, % at 25.6 µM; actives 1.7% (n = 86,000); TR-FRET ER-alpha LBD / SRC-1 peptide, estradiol-bound; P03372; in the data active = inhibition above about 50%;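 also: 0% = receptor plus peptide control and 100% = peptide only without receptor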
ERb SRC1 inh: ER-beta (human) coactivator binding inhibition | Q92731 | TR-FRET ER-beta LBD / SRC1-Cy5 peptide binding; receptor agonist-loaded with 1 µM estradiol | inhibition, % at 25.6 µM | actives 1.3% (n = 86,000);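 active = compounds whose percent inhibition of the receptor-coactivator binding signal exceeds about 50% in the single-dose screen, limit read from the data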;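 also: 0% = receptor plus peptide wells without compound and 100% = peptide-only wells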
Smad3 inh: inhibitors of human Smad3 transcription factor binding; P84022; TR-FRET Smad3/Dy647-FoxH1 peptide binding, europium anti-His; inhibition, % at 25 µM; actives 0.29% (n = 88,000);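 active = compounds that reduce the energy-transfer binding signal between the protein and its labelled peptide by more than half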;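 also: 0% = Smad3 plus labelled peptide maximal FRET and 100% = peptide-only background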
HePTP inhibitor: blocks human HePTP tyrosine phosphatase; P35236; recombinant HePTP phosphatase activity, OD absorbance; inhibition, % at 20 µM; actives 0.64% (n = 110,000); in the data active = inhibition above about 50%;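 also: plate controls were vehicle for no effect and reference inhibitor for full effect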
Target sequence (P35236 whole entry, looked up): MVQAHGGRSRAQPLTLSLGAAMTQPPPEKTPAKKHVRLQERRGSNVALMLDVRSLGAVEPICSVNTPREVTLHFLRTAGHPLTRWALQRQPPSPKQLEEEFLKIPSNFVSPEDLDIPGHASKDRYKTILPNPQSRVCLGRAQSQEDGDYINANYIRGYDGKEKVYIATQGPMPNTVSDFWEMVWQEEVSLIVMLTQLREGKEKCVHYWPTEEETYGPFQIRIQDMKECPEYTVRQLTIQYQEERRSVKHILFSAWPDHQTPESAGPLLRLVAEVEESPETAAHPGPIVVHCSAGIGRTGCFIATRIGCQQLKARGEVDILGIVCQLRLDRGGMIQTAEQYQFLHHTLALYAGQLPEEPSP
Calb biofilm kill: kills Candida albicans biofilms; actives 0.14% (n = 85,000); C. albicans biofilm + clotrimazole, Alamar Blue; AID 834; inhibition, % at 6 µM;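 active = inhibition above 20%; inactive = inhibition below 20%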;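 also: preformed 24 hr biofilms exposed to compound for 48 hr; 0% = biofilm without compound and 100% = blank killed by clotrimazole plus chlorhexidine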
Active calls of the source: *; x = not tested or not shown; [ ] = dose if it differs, or a comment.

SMILES | ERa coact pot | ERa coact inh | ERb SRC1 inh | Smad3 inh | HePTP inhibitor | Calb biofilm kill
c1ccc(Nc2nc(-c3cccs3)cs2)nc1 | x | x | x | x | -1 | x
COc1ccccc1C(=O)N1CCN(Cc2ccc([N+](=O)[O-])cc2)CC1 | x | x | x | x | -21 | x
COc1cc(C(=S)N2CCCC2)cc(OC)c1O | 81 | 63*[fluorescence artefact?] | -10 | -8 | x | 4
Cc1nc(SCC(=O)Nc2ccccc2)c2oc3ccccc3c2n1 | 552*[fluorescence artefact?] | 55*[fluorescence artefact?] | 53*[fluorescence artefact?] | 37 | -14 | 2
NC1=NC(=O)/C(=C\c2ccc(-c3ccc([N+](=O)[O-])cc3)o2)S1 | x | x | x | x | 64* | x
CCc1nnc(NC(=O)CSc2nnc(-c3ccc(S(=O)(=O)N4CCCC4)cc3)n2CC)s1 | 87 | 16 | 54*[fluorescence artefact?] | -6 | x | -3
Cc1ccccc1NC(=O)CSc1nc2c(c(-c3ccco3)c1C#N)CCCC2 | 290*[fluorescence artefact?] | 24 | 16 | 8 | -1 | -5
COc1cc(NC(=O)c2cc3c(=O)n(C)c4ccccc4c3n2C)cc(OC)c1OC | 330* | -23 | -5 | 15 | -3 | 18
CCCC(=O)Nc1cccc(NC(=O)CN2CCN(c3ccccc3OC)CC2)c1 | 126 | 99*[fluorescence artefact?] | -1 | -3 | 5 | 6
Cc1ccc(Cl)cc1N(Cc1ccc(C(=O)N2CCN(c3ccccc3)CC2)cc1)S(=O)(=O)c1ccccc1 | x | x | x | x | 5 | x
CC(=O)COc1ccc2c(C)cc(=O)oc2c1I | x | x | x | x | -3 | x
COC(=O)c1ccc2c(=O)n(CCCCCC(=O)NCc3ccccc3)c(=O)[nH]c2c1 | 72 | 85*[fluorescence artefact?] | 52*[fluorescence artefact?] | 2 | x | 5
COc1ccc(OC)c2sc(NC(=O)c3ccc(Cl)s3)nc12 | x | x | x | x | 8 | x
Cc1cc(C)n(-c2nc(N(c3ccccc3)c3ccccc3)nc(-n3nc(C)cc3C)n2)n1 | 129 | 33 | 13 | 1 | 1 | 3
Cc1cc(C(F)(F)F)nn1CC(=O)Nc1ccc(OC(F)(F)F)cc1 | x | x | x | x | -14 | x
O=C1CS/C(=N/N=C/c2ccc3c(c2)OCO3)N1 | x | x | x | x | 0 | x
N=C(N)SCCSC(=N)N | x | x | x | 68* | x | x
O=C(Nc1cnn(Cc2ccc(Cl)cc2Cl)c1)c1cc(-c2cccs2)on1 | 157 | 51*[fluorescence artefact?] | 23 | -3 | 7 | 7
CCn1c(=O)cc(C(=O)OC)sc1=Nc1ccc(F)c(F)c1 | 82 | -8 | 95*[fluorescence artefact?] | 3 | 6 | 8
C/C(N)=C(/C#N)C(=O)CSc1nnc(NC(C)C)s1 | 1 | 97*[fluorescence artefact?] | 99*[fluorescence artefact?] | 17 | 16 | 4
O=C(c1cc2ncc(Br)cn2n1)N1CCN(C(=O)c2ccco2)CC1 | 46 | 61* | 52* | 3 | 0 | 0
O=C(Nc1nc(-c2ccc(Cl)c(Cl)c2)cs1)c1ccc(S(=O)(=O)N2CCOCC2)cc1 | x | x | x | x | 12 | x
O=C(NCc1ccc2c(c1)OCO2)c1ccc(C2SCC(=O)N2Cc2ccco2)cc1 (stereo not drawn) | 215*[fluorescence artefact?] | 43 | 33 | 4 | 8 | 3
O=S(=O)(NCC(O)COCc1ccco1)c1cccs1 (stereo not drawn) | 90 | 53*[fluorescence artefact?] | 50* | -3 | 3 | 2
CCN(CC)c1ccc(-n2c(O)c(C3=c4ccccc4=NC3=O)sc2=S)cc1 | x | x | x | x | -10 | x
SMILES | ERa coact pot | ERa coact inh | ERb SRC1 inh | Smad3 inh | HePTP inhibitor | Calb biofilm kill
CC(=O)CSc1ncnc2c1oc1ccccc12 | 108 | 5 | -13 | 44 | -5 | 2
CCOc1ccccc1-n1nnnc1SCC(=O)NC(=O)NCc1ccco1 | 49 | 77*[fluorescence artefact?] | 62* | 5 | 20 | -4
COc1ccccc1/C=C1/SC(=Nc2ccc(F)cc2)NC1=O | x | x | x | x | 1 | x
O=C1NC(=O)/C(=C/c2ccc(-c3ccc(O)c(C(=O)O)c3)o2)S1 | x | x | x | x | 102* | x
COc1cccc(Oc2cnc(N)nc2-c2ccc(OC)cc2O)c1 | 92 | -7 | -4 | 2 | 6 | 5
O=C(c1ccccc1C(F)(F)F)N1CCOCC1 | x | x | x | x | 6 | x
C=CCn1c(SCC(=O)NC(=O)NCc2ccco2)nc2sc(CC)cc2c1=O | 47 | 74* | 65* | 3 | 15 | 5
Cc1nc2c(ccc3nc(NC(=O)c4ccc5c(c4)OCCO5)sc32)s1 | 201*[fluorescence artefact?] | 75*[fluorescence artefact?] | 58*[fluorescence artefact?] | -5 | 20 | 8
COc1ccccc1N1CCN(C(=O)c2ccc(N(Cc3ccccc3)S(C)(=O)=O)cc2)CC1 | x | x | x | x | 6 | x
CCOC(=O)Cc1csc(NC(=O)Cc2cccs2)n1 | 19 | 90*[fluorescence artefact?] | 75* | 1 | 20 | 10
O=C(CNc1cccc2ccccc12)N/N=C/c1cn(Cc2ccccc2)c2ccccc12 | x | x | x | x | -5 | x
O=C(Nc1ccc2c(c1)nc1n2CCOC1)c1ccco1 | 122 | 2 | -12 | -4 | 6 | 6
CCOc1ccc2[nH]c(=O)c(CN(Cc3ccc(F)cc3)C(=O)N3CCCC3)cc2c1 | 331*[fluorescence artefact?] | -9 | -5 | 3 | -3 | 11
COc1ccc(CCNC(=O)Cn2nnc(-c3cccc(OC)c3OC)n2)cc1OC | 101 | -3 | 10 | -23 | 7 | 1
COc1ccc2[nH]c(=O)c(CN(Cc3ccc4c(c3)OCO4)C(C)=O)cc2c1 | 97 | -37 | -16 | 11 | -8 | 3
C[N+]1(NCC[N@+]2(C)CCc3ccccc3C2)CCCCC1 | x | x | x | 95* | x | x
O=C(O)c1cc(-c2ccco2)nc2ccccc12 | 38 | 74* | 82*[fluorescence artefact?] | 10 | 9 | 2
CCCC(=Nc1ccccc1)C1=C(O)C(C(=O)OC)C(C)(C)CC1=O (stereo not drawn) | 129 | -1 | -2 | 0 | 6 | 5
O=C(COC(=O)CN1C(=O)c2ccccc2C1=O)Nc1ncc(Cl)cc1Cl | 54 | 60*[fluorescence artefact?] | 56* | -1 | 6 | 7
CCOC(=O)/C=C1\SCC(=O)N1Cc1ccc(Br)cc1 | 101 | -6 | -5 | -1 | -7 | 8
COc1ccc(OC)c(N=c2oc3c(OC)cccc3cc2C(=O)NCc2ccco2)c1 | 44 | 75*[fluorescence artefact?] | 50*[fluorescence artefact?] | -1 | -7 | 4
Clc1ccc(-c2nnc3sc(Cc4cccs4)nn23)cc1 | 83 | 35 | 33 | 6 | 6 | 5
Cc1cc(NC(=O)CSc2nc(-c3ccc(F)cc3)cs2)no1 | 111 | -4 | -3 | 1 | -5 | 5
COc1ccc2c(c1OC)C(=O)N(c1cccc(F)c1)C2=O | x | x | x | x | -4 | x
O=C(CCCN1C(=O)c2ccccc2C1=O)Nc1ccccn1 | 124 | -16 | -14 | 3 | 4 | 7
SMILES | ERa coact pot | ERa coact inh | ERb SRC1 inh | Smad3 inh | HePTP inhibitor | Calb biofilm kill
O=C(CN1CCOCC1)Nc1cc(C(F)(F)F)cc(NC(=O)CN2CCOCC2)c1Cl | x | x | x | x | -8 | x
COCCCNS(=O)(=O)c1ccc(OC)cc1 | x | x | x | x | 98* | x
CC12CC3(C)CC(C)(C1)CC(C(=O)Nc1nn[nH]n1)(C2)C3 | 79 | 3 | 14 | -11 | x | -8
COc1ccc(Cl)c(Cn2c(NCc3ccco3)nc3c2c(=O)n(C)c(=O)n3C)c1 | 52 | 81*[fluorescence artefact?] | 53*[fluorescence artefact?] | 0 | -3 | 2
CCC(=O)/C=C1/Sc2ccc(OC)cc2N1CC | 113 | -3 | 99*[fluorescence artefact?] | -2 | x | -2
COc1cccc(-c2nnn(CC(=O)Nc3ccc(C)cc3C)n2)c1OC | 283*[fluorescence artefact?] | 27 | 31 | 4 | -3 | 5
O=C(Nc1ccc(I)cc1Cl)c1ccco1 | x | x | x | x | -3 | x
